Screening data from PubChem BioAssay.
This excerpt belongs to a sample that is enriched for hits.
IDE exosite inh: exo-site inhibitors of human insulin-degrading enzyme; P14735; purified IDE, FL-6b probe fluorescence polarization; active compounds read low; z-score at 20 µM; hit rate 6.3% among 17,000;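 active means z-score of -3 or lower, meaning strong loss of probe binding signal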;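 further: His-tagged human IDE residues 42-1019 made in E. coli with 30 nM FL-6b probe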
* = called active by the depositor; ! = repeats disagree.

SMILES	IDE exosite inh
CC(=O)N(C)C[C@@H]1[C@H](c2ccc(-c3cccc(C#N)c3)cc2)[C@H](CO)N1C(C)=O	0.66
COc1ccccc1-c1ccc([C@@H]2[C@@H](CO)N3CCCCN(C(=O)CN4CCOCC4)C[C@@H]23)cc1	-6.5*
CCC(=O)N1CCCCN2[C@H](CO)[C@H](c3ccc(C#Cc4cccnc4)cc3)[C@H]2C1	-3.2*
O=C(c1cccc(F)c1)N1CC(=O)N2[C@H](C1)[C@@H](c1ccc(-c3ccccc3)cc1)[C@@H]2CO	-3.4*
COc1ccc2c3c(n(C)c2c1)[C@H](CO)N(CC1CC1)CC31CCN(S(=O)(=O)c2cccs2)CC1	-1.3
O=C(Nc1ccccc1)N1CC(=O)N2[C@H](CO)[C@H](c3ccc(C#CC4CC4)cc3)[C@H]2C1	-0.6
COc1ccc(C#Cc2ccc([C@@H]3[C@@H](CO)N4C(=O)CN(C(C)=O)C[C@H]34)cc2)cc1	3.6
CC(C)NC(=O)N1CCCCN2[C@H](CO)[C@@H](c3ccc(C#C[C@@H](C)O)cc3)[C@H]2C1	0.065
Cc1cccc(-c2ccc([C@H]3[C@H]4CN(C(=O)c5ccccc5)CC(=O)N4[C@H]3CO)cc2)c1	-0.72
N#C[C@@H]1N[C@@H](CO)[C@@H]1c1ccc(C2=CCCCC2)cc1	0.9
N#C[C@H]1[C@@H](c2ccccc2-c2ccccc2F)[C@H](CO)N1C(=O)C1CCC1	1.4
O=C(C[C@@H]1CC[C@@H](NC(=O)C2CC2)[C@H](CO)O1)Nc1ccccc1	0.2
CN(C)C(=O)c1cccc(-c2ccc(C3[C@H]4CNC[C@@H]3N4C(=O)Nc3cccc(Cl)c3)cc2)c1 (some centres not stated)	-0.24
O=C(C1CCOCC1)N1CC(=O)N2[C@H](CO)[C@@H](c3ccc(C#Cc4cccc(F)c4)cc3)[C@@H]2C1	-10*
COc1ccc(C#Cc2ccc([C@H]3[C@@H](CO)N4CCCCN(C(=O)Nc5ccccc5F)C[C@@H]34)cc2)cc1	1.7
CCCNC(=O)N1CC(=O)N2[C@@H](CO)[C@H](c3ccc(C#Cc4cccc(OC)c4)cc3)[C@@H]2C1	-2.8
O=C(C1CCC1)N1CCCCN2[C@H](C1)[C@@H](c1ccc(C#CC3(O)CCCC3)cc1)[C@@H]2CO	-1.1
Cc1cccc(-c2ccc([C@@H]3[C@H]4CN(S(=O)(=O)c5cn(C)cn5)CCCCN4[C@H]3CO)cc2)c1	-6.1*
COc1ccccc1-c1ccc([C@@H]2[C@@H](CO)N3CCCCN(Cc4ccncc4)C[C@H]23)cc1	-4.2*
N#C[C@@H]1[C@H](c2ccc(C3=CCCC3)cc2)[C@H](CO)N1C(=O)NC1CCCCC1	4.4
COc1cccc(S(=O)(=O)N2C[C@@H]3N[C@H](C2)C3c2ccc(-c3ccccc3C)cc2)c1 (some centres not stated)	-9.9*!
CN1C(=O)c2cc(NC(=O)c3cccc(F)c3)ccc2OC[C@H]2O[C@H](CC(=O)NCc3ccccc3Cl)CC[C@H]21	-0.058
COc1ccc(C#Cc2ccc([C@H]3[C@H]4CN(C(C)=O)CC(=O)N4[C@H]3CO)cc2)cc1	2.7
OC[C@H]1[C@@H](c2ccc(-c3ccc(F)cc3)cc2)[C@H]2CN(Cc3cccnc3)CCCCN21	3.4
COc1ccc(C#Cc2ccc([C@@H]3[C@H]4CN(Cc5ccncc5)CCCCN4[C@H]3CO)cc2)cc1	4.9
SMILES	IDE exosite inh
Cc1cccc(-c2ccc([C@@H]3[C@@H](CO)N4C(=O)CN(C(=O)c5ccccc5)C[C@@H]34)cc2)c1	-5.2*
COc1ccccc1C#Cc1ccc([C@@H]2[C@@H](CO)N(C(=O)C3CCCCC3)[C@H]2C#N)cc1	-1.7
O=C(CN1CCOCC1)N1CCCCN2[C@H](C1)[C@@H](c1ccc(/C=C/c3ccccc3)cc1)[C@@H]2CO	-4.6*
CN1C(=O)c2cc(NC(=O)c3cnccn3)ccc2OC[C@H]2O[C@@H](CC(=O)N[C@H]3CCN(Cc4ccccc4)C3)CC[C@H]21	0.95
Cc1ccc(OC(=O)N(C)C[C@@H]2OCc3ccccc3-c3ccccc3C(=O)N([C@@H](C)CO)C[C@H]2C)cc1	0.34
OC[C@@H]1[C@@H](c2ccc(C#Cc3ccccc3)cc2)[C@H]2CN(Cc3cncnc3)CCCCN12	0.19
CO[C@@H]1CC[C@H]2CCOc3ccc(C#N)cc3C(=O)N(C)C[C@H](c3ccccc3)CC(=O)N(C)C[C@H]1O2	0.51
C/C=C/c1ccc([C@H]2[C@H](CO)N3C(=O)CN(Cc4ccc(C)cc4)C[C@@H]23)cc1	-5*
CC(C)C#Cc1ccc([C@@H]2[C@H](CO)N3C(=O)CN(C(=O)C4CCCCC4)C[C@@H]23)cc1	1.8
C[C@@H]1CN([C@H](C)CO)C(=O)c2cc(C#Cc3ccccc3)cnc2O[C@@H]1CN(C)C(=O)c1ccccc1	-1.8
